In PubChem BioAssay AID1117359 (Southern Research Institute, 2015):
The campaign covered roughly 1,500 compounds. About 460 (31%) were called active.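 The calls were made as follows: active = viability at or below 80% at any tested concentration, marking the compound as toxic; inactive = the rest.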 Only a sample is shown. Potency and affinity values are given separately.

Assay: viability loss in THP-1 monocytes – THP-1 cells, cytotoxicity control for Vif-APOBEC3G degradation inhibitor project, dose response (AID 1117359)
Settings: THP-1 viability, CellTiter-Glo luminescence, 72 h; series mostly up to 40 µM; viability: at the top concentration

SMILES | viability | outcome
Oc1c(CN2CCOCC2)cc(CN2CCOCC2)c(O)c1O | 94% (inactive) | 
COc1ccccc1NS(=O)(=O)c1cc(C(=O)NCCN2CCOCC2)ccc1Cl | 84.2% (inactive) | 
CCOc1ccc(-n2c(SCC(N)=O)nnc2-c2cccnc2)cc1 | 99.5% (inactive) | 
CN(Cc1cccs1)C(=O)Cn1cnc2ccccc2c1=O | 84.5% (inactive) | 
O=C1CC(NCc2ccco2)C(=O)N1CCc1ccccc1 (stereo not drawn) | 113% (inactive) | 
O=C(NCCc1ccccc1)c1ccc2nc(-c3ccco3)c(-c3ccco3)nc2c1 | 86.9% (inactive) | 
Cc1c(F)cccc1NC(=O)CCCCCC1NC(=O)NC1C (stereo not drawn) | 89.3% (inactive) | 
CCN1C[C@@H]2[C@@H]3C(=O)N(Cc4ccccc4)C(=O)[C@@H]3[C@](C)(C(=O)OC)N2C1=NC1CCCCC1 | 99.2% (inactive) | 
CO[C@H]1C=CO[C@@]2(C)Oc3c(C)c(O)c4c(O)c(c(C=NN5CCN(C)CC5)c(O)c4c3C2=O)NC(=O)C(C)=CC=C[C@H](C)[C@H](O)[C@@H](C)[C@@H](O)[C@@H](C)[C@H](OC(C)=O)[C@@H]1C | 86.4% (inactive) | 
CSc1ccc(CN(C)CC(=O)NC(=O)NCCC2=CCCCC2)cc1 | 88.9% (inactive) | 
CC1(OC(=O)C2CCCC2)C(=O)C=C2C=C(c3ccsc3)OC=C2C1=O (stereo not drawn) | 107% (inactive) | 
CC1(CCl)N([O-])C2=C(CCCC2)[N+]1=O (stereo not drawn) | 99.6% (inactive) | 
O=C(N/N=C/c1cccnc1)c1cc(O)c(O)c(O)c1 | 98.4% (inactive) | 
O=C(NN=C1CCCCCC1)c1cccnc1 | 82.5% (inactive) | 
Cc1cc(C)n(CC(=O)NNC(=O)c2ccc(NC(=O)CC#N)cc2)n1 | 111% (inactive) | 
CN(C)c1ccc(N/C=C/C(=O)c2ccco2)cc1 | 82.4% (inactive) | 
Nc1cc(N)nc(SCc2cc([N+](=O)[O-])cc3c2OCOC3)n1 | 102% (inactive) | 
Cc1ccc(N/N=C/c2c(C)c(C#N)c(=O)n(C)c2O)cc1C | 109% (inactive) | 
O=S(=O)(c1ccc(NC(=S)N/N=C/c2ccc(O)c(O)c2)cc1)N1CCOCC1 | 87.7% (inactive) | 
Cn1ccnc1Sc1ccc(/C=N/NC(=O)c2ccccc2O)cc1[N+](=O)[O-] | 109% (inactive) | 
O=C1C(=Cc2ccco2)CCCC1=Cc1ccco1 | 82.8% (inactive) | 
O=C(COC(=O)COc1ccc(Cl)cc1Cl)NC1CCCCCC1 | 98.7% (inactive) | 

SMILES | viability | outcome
CN1CCN(C(=O)/C(=C/c2ccc(F)cc2)NC(=O)c2ccccc2)CC1 | 91.1% (inactive) | 
O=C(Cc1c(F)cccc1Cl)NNC(=O)c1ccccc1Cl | 95.7% (inactive) | 
COc1ccc2nc(-c3ccccc3)cc(C(=O)OCC(=O)N3CC(C)OC(C)C3)c2c1 (stereo not drawn) | 86.4% (inactive) | 
O=C(c1coc(=O)c(Br)c1)N1CCCc2ccccc21 | 91.1% (inactive) | 
CCCCN(C(=O)c1ccccc1OCc1ccc(F)cc1)c1c(N)n(CC(C)C)c(=O)[nH]c1=O | 84.6% (inactive) | 
COc1ccc(S(N)(=O)=O)cc1C(=O)OCC(=O)NC(C)(C#N)C1CC1 (stereo not drawn) | 106% (inactive) | 
CCc1ccc(N2C(=O)Cc3c2nc(N)c(C#N)c3N)cc1 | 89.4% (inactive) | 
COC(=O)c1ccccc1NC(=O)c1noc2c1CCC2 | 92.8% (inactive) | 
CC(C)(C)c1ccc(S(=O)(=O)N2CCCCC2)cc1 | 82.3% (inactive) | 
O=C(CN1CCN(S(=O)(=O)c2ccc(F)cc2)CC1)c1ccc(O)c(O)c1 | 111% (inactive) | 
O=C(CCS(=O)(=O)c1ccc(Br)cc1)N1CCN(c2ccc(F)cc2)CC1 | 90.7% (inactive) | 
CC(=O)Nc1ccc(NC(=O)C(C)OC(=O)CC23CC4CC(CC(Br)(C4)C2)C3)cc1 (stereo not drawn) | 94.2% (inactive) | 
CC(=O)OC1OCCOC1NC(=S)Nc1ccc(C)cc1 (stereo not drawn) | 85.9% (inactive) | 
CC(C)(C)NCCCCOc1ccc(F)cc1 | 103% (inactive) | 
COC/C=C/C1=CC2=CC(=O)C(C)(OC(=O)c3ccco3)C(=O)C2=CO1 (stereo not drawn) | 83.5% (inactive) | 
COc1ccc2nc(NNC(=O)c3cc(=O)c4ccccc4o3)sc2c1 | 87% (inactive) | 
O=c1c(N=Nc2ccc(O)cc2)c(-c2ccccc2)[nH]n1-c1ccc([N+](=O)[O-])cc1 | 86% (inactive) | 
O=C(c1cc2ccccc2o1)N1CC=C(c2ccccc2)CC1 | 81.2% (inactive) | 
CC1(OC(=O)CCc2ccccc2)C(=O)C=C2C=C(c3ccsc3)OC=C2C1=O (stereo not drawn) | 102% (inactive) | 
CCOC(=O)C1(Cc2ccc(OC)cc2)CCN(C(=O)Cc2cccnc2)CC1 | 97.1% (inactive) | 
CCOc1ccc(-n2c(SCC(=O)Nc3cc(C)on3)nnc2-c2c[nH]c3ccccc23)cc1 | 88.8% (inactive) | 
O=C(CC(=O)NN=Cc1ccc2c(c1)CCC2)NN=Cc1ccc2c(c1)CCC2 | 87.9% (inactive) | 

SMILES | viability | outcome
COc1cc2ccccc2nn1 | 95.7% (inactive) | 
C/C(=N\NC(=O)c1ccc(NS(=O)(=O)c2cccs2)cc1)c1ccccc1 | 88.2% (inactive) | 
CCN1CCN(C(=O)C2COc3ccccc3O2)CC1 (stereo not drawn) | 99.7% (inactive) | 
O=C(COC(=O)c1ccc(NS(=O)(=O)c2cccs2)cc1)NCc1ccco1 | 87.8% (inactive) | 
O=C(O)CCc1ccc(-c2cccs2)n1-c1ccc(C(=O)O)cc1 | 110% (inactive) | 
O=C(c1ccc(=O)oc1)N1CCCc2ccccc21 | 84.4% (inactive) | 
O=C(Cc1ccccn1)c1ccncc1 | 99.1% (inactive) | 
Cc1cc(O)ccc1-c1cnc2ccccc2n1 | 81.7% (inactive) | 
Cc1cc(/C=C2\SC(=S)NC2=O)c(C)n1-c1ccc(O)cc1 | 108% (inactive) | 
O=C(NCC1CCCO1)c1cc2ccccc2oc1=O (stereo not drawn) | 102% (inactive) | 
NS(=O)(=O)c1ccc(CCNC(=O)CCS(=O)(=O)c2ccc(Br)cc2)cc1 | 89.9% (inactive) | 
CC(OC(=O)/C=C/c1ccco1)C(=O)NC1CCCCC1 (stereo not drawn) | 95.2% (inactive) | 
CC(=O)Nc1ccc(NC(=O)C(C)OC(=O)CCc2c[nH]c3ccccc23)cc1 (stereo not drawn) | 81.5% (inactive) | 
O=c1ccc2c(-c3ccccc3S(=O)(=O)O)c3ccc(O)c(O)c3oc-2c1O | 88.9% (inactive) | 
CCOc1ccccc1C(O)C1=CC(=O)c2ccccc2C1=O (stereo not drawn) | 83.9% (inactive) | 
CCOc1cccc(C(=O)Nc2ccccc2OC(F)F)c1 | 99.6% (inactive) | 
CC(=O)Nc1nnc(SCC(=O)N2CCCc3ccccc32)s1 | 106% (inactive) | 
O=C(Nc1ccc(F)c(Cl)c1)c1cccnc1 | 80% (inactive) | 
Clc1ccc2c(c1)nc1n2CCCC1 | 106% (inactive) | 
FC(F)Oc1ccccc1NC(=S)Nc1cccnc1 | 80.5% (inactive) | 
CN(C)c1nc(N)nc(CSc2nc3c(c(=O)n(C)c(=O)n3C)n2Cc2ccccc2F)n1 | 98.6% (inactive) | 
CCS(=O)(=O)c1ccc2oc(Nc3cccc(OC)c3)nc2c1 | 80.4% (inactive) | 

SMILES | viability | outcome
CC1CCN(S(=O)(=O)c2ccc(C(=O)NCc3ccc4c(c3)OCO4)cc2)CC1 | 89.1% (inactive) | 
CC(C)(C)c1nnc(NC(=O)c2ccc(Cl)nc2)s1 | 101% (inactive) | 
CCn1c(C)nc2cc(C(=O)N/N=C/c3ccc(O)c(O)c3O)ccc21 | 89.4% (inactive) | 
Cc1cccc(N/N=C/c2ccc(O)c(O)c2O)c1 | 97.8% (inactive) | 
Cc1cc(C)c2c(c1)[C@@H]1C=CC[C@@H]1[C@H](c1ccc(S(=O)(=O)N3CCOCC3)cc1)N2 | 95.3% (inactive) | 
Cc1oc(-c2ccccc2)nc1C(=O)OCC(=O)NCc1ccc(F)cc1 | 92.5% (inactive) | 
CCC1(C(N)=O)CC2C=CC1C2 (stereo not drawn) | 95.8% (inactive) | 
Cc1ccc(NC(=O)CCCCCC2NC(=O)NC2C)cc1 (stereo not drawn) |  | inactive
O=C(CN1C(=O)c2ccccc2C1=O)NCC(=O)OCC(=O)c1cccc([N+](=O)[O-])c1 | 91.2% (inactive) | 
C=C(C)C(=O)Nc1ccc2c(c1)OCCOCCOCCO2 | 102% (inactive) | 
O=C(O)CCc1ccc(S(=O)(=O)Nc2cc(C(F)(F)F)ccc2N2CCCC2)cc1 | 87.6% (inactive) | 
CCCCNC(=O)CN1C(=O)CSc2ccc(S(=O)(=O)N3CCOCC3)cc21 | 95.1% (inactive) | 
Cc1c(Cl)cccc1NC(=O)CC(Cc1ccccc1)C(=O)O (stereo not drawn) | 111% (inactive) | 
CCN(CC)c1ccc(NC(=O)c2c(C)noc2C)cc1 | 87.7% (inactive) | 
CCNC(=S)Nc1ccc(N(c2ccccc2)C(C)C)cc1 | 92.8% (inactive) | 
CCCC(=O)NNC(=O)Nc1ccccc1 | 98.9% (inactive) | 
CSc1nc(N2CCOCC2)c2c3c(sc2n1)CCC3 | 89% (inactive) | 
Cc1nn(CC(=O)Nc2ccccn2)c(C)c1Br | 100% (inactive) | 
CC(=O)c1ccc(N2CCN(C(=O)c3ccc4c(c3)OCO4)CC2)cc1 | 86.4% (inactive) | 
CC(C)(CS(=O)(=O)[O-])NC(=O)CC[N+](C)(C)CCO |  | inactive
CCOc1cc(N2CCOCC2)c(OCC)cc1NC(=O)CSc1ncn[nH]1 | 91.4% (inactive) | 
CCOc1ccc(S(=O)(=O)N2CC(=O)Nc3ccccc32)cc1C#N | 89.5% (inactive) | 

SMILES | viability | outcome
O=C(N/N=C/C=C/c1ccco1)c1cccs1 | 97.2% (inactive) | 
O=C(CSc1nc2cc([N+](=O)[O-])ccc2n1-c1ccccc1)NCc1ccc2c(c1)OCO2 | 85.6% (inactive) | 
COCCCN1C(=O)N(c2ccc(F)cc2)C(=O)C1CC(=O)Nc1ccc(OC)cc1 (stereo not drawn) | 91.6% (inactive) | 
Cc1ccc(S(=O)(=O)OCC(=O)Nc2ccc(C(=O)O)c(O)c2)cc1 | 91.7% (inactive) | 
CC(C)CCN1CCN(Cc2cccn2-c2cccnc2)CC1CCO (stereo not drawn) | 90.9% (inactive) | 
NS(=O)(=O)c1ccc(NC(=O)COC(=O)c2cc(Cl)ccc2[N+](=O)[O-])cc1 | 114% (inactive) | 
Cc1cc(NC(=O)C2CCCC2)n(-c2nc3ccccc3[nH]2)n1 | 108% (inactive) | 
CCN(c1ccc(NC(=O)COC(=O)c2ccc([N+](=O)[O-])o2)cc1)C(C)C | 94.4% (inactive) | 
CSc1ccc(/C=N/n2c(C3CCCCC3)n[nH]c2=S)cc1 | 83.4% (inactive) | 
NS(=O)(=O)c1ccc(N=Nc2ccc(=O)[nH]c2O)cc1 | 107% (inactive) | 
O=C(O)c1cccc2c1Oc1ccccc1S2(=O)=O | 106% (inactive) | 
CC(C)(C)CN1CCNC(=O)C1CC(=O)NCCc1ccccc1C(F)(F)F (stereo not drawn) | 86.3% (inactive) | 
CCCCC1=CC2=CC(=O)C(C)(OC(=O)C3CCCC3)C(=O)C2=CO1 (stereo not drawn) | 106% (inactive) | 
Cc1cccc(OCc2nc(C)cc(=O)[nH]2)c1 | 86.8% (inactive) | 
OC(c1ccc(Cl)cc1)C(O)c1nc2ccccc2[nH]1 (stereo not drawn) | 83.6% (inactive) | 
COc1ccc(NC(=O)c2cc(-c3ccco3)nc3ccccc23)cc1S(=O)(=O)N1CCOCC1 | 95.4% (inactive) | 
COc1ccc(N(CC(=O)NCc2ccccc2C)S(=O)(=O)c2ccc(C)cc2)cc1OC | 90% (inactive) | 
CCc1cccc(CC)c1-n1c(SCC(=O)N2CCCc3ccccc32)nc(O)cc1=O | 105% (inactive) | 
CCc1ccc(-c2nc(SCC(=O)NC3CCS(=O)(=O)C3)n[nH]2)cc1 (stereo not drawn) | 82.9% (inactive) | 
O=C(CSc1ncnc2ccccc12)Nc1cccc(S(=O)(=O)N2CCOCC2)c1 | 98.2% (inactive) | 
